Measurements taken from the supplement of paper PMC6555819.

test system: VDR:RXRa (NR concentration 270 nM, RXRa partner concentration 90 nM); test: PBM binding z-score (relative to random genomic background probes); higher = stronger binding; sequences stand for … in GC…GCGATTGACAGCGTAGAATGAAGG
Protocol: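 Protein-binding microarray (Agilent 4x180K custom design, double-stranded 60-nt probes: 5' GC cap, 34-nt variable region, 24-nt constant primer region; full probe sequence given). Purified or IVT nuclear receptor:RXRα heterodimers (3:1 NR:RXRα, mostly 270:90 nM) or homodimers were incubated for 1 h in PBS with 2% milk and no ligand, then detected with Alexa488 antibodies. Fluorescence from o1-orientation probes (~5 replicates averaged) was converted to z-scores against 500 random hg19 background probes. Variable regions are seed direct-repeat (DR0–DR5) sites, all their single-nucleotide variants and half-site ablations.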

| Sequence | PBM binding z-score |
| --- | --- |
| TCATAGAGGTAAATGCTAGGTGAAAGTCCGATCT | 0.364 |
| ATATGTAGGTTATCGGGTGATTCAGTTTGCGCAT | 1.77 |
| GATACTGGGTCAAGGCCAGAGTACGCGTATTGAT | 1.46 |
| CCTATTAGTTGACCATATGGGCAACCGAAGCTCG | 0.234 |
| CAAACTAGGTCAAGAGGTCAAAGTGCGCTTCCCG | 6.26 |
| TCTTGTAGATCAACACGAGGTTAAGAAAGATCGA | 0.895 |
| GATACAGGTTCAGCTAGAGGCCAGAGTATGGAAA | 2.28 |
| TAGCCCAGGTCATGGGCCAGTATACCACGCGAAC | 2.64 |
| AATCCAGGGTCACTAGGCCAGAGTAGGTACGAAT | 4.31 |
| ACTTACGGGTCAACGAGGTTATAGCACGCGTATA | 7.63 |
| TCTATTAATTGAAGGGCAACCGACGAGTCCGTTT | 1.05 |
| CTAGAAAGGTCGGTTGAGGTGAGTATACGGATAA | 2.4 |
| CTACCAAGGTGAACAAGGTAGTTGATTACTATTC | 1.45 |
| TCATATAGGTAAAGGTGAATGTCGAACGATATGA | 0.919 |
| CTCGAAAGGTCGGTTGAGGTGAGTTTACGGATAA | 3.29 |
| CTACCAAGGTGATCAAGGTCGTTGATTACTATTC | 5.3 |
| TCTTGTAGATCAACCAGGTTAAGAAAGCCTGAGT | 1.04 |
| ATCGAAAGGTCGTGCGGTGAGTATACAGAAAGGC | 3.46 |
| TAGCCTAGGTGATGCGGGCCAGTATAGTGTCGGC | -0.796 |
| CCTGATAGGTCAATGGTCAGCTAAAGCAGCTCGC | 1.99 |

| Sequence | PBM binding z-score |
| --- | --- |
| TCTCGAAGGACACGAAGGTCAGAGCTTTCCAGAG | 1.86 |
| CCTAGCAGGCCAGGGACACTCAAGCATTTCGCTT | -0.417 |
| GGAACGAGGGAAAGTTGATAGCAGAGTTTGATGG | -0.524 |
| TGTCAAAGTGCAAAGGTAACGTAAGTATCCACAC | 1.59 |
| TGCATGAGGTTAAAGATCAGGGAACGTGGCGTCG | 2.1 |
| TGATATAGGTAAAAGGTGAAAGTCGGTGTGGTAA | 1.33 |
| TCTATGAGTTGAAGGGCAACCGACGAGTCCGTTT | 0.953 |
| TCTAGCAGGCCAGAGGGTCACTCAGGAGGTACGG | 1.56 |
| TCTTGTAGATCAATAGAGGTTAAGATAGTGCGCT | 1.65 |
| GAAACGAGGGCATTCGAGTTGATAGCATGGCGAT | 3.97 |
| AGTCAAAGTTCGCTAGGTAACGTAAGATTCAGCT | 0.489 |
| CGAACTAGGTCCAGGACAGTGAATCTCCGCACGC | -0.573 |
| AGAACGAGGGCACGCTGAATTGATAGCAGAGTAG | 0.557 |
| TTACCAAGGTGAAGGTCGTTAATCCCTCTGTAGA | 1.16 |
| TCGAGTAGGTTAGTCGGGGCATTCCGCCAACATA | 2.1 |
| AGAACGAGGGCAATGAGTTGCTAGCACGGGTGGC | 3.91 |
| TCTTGTTGATCAATAGAGGTTAAGAAAGTGCGCT | 1.69 |
| CCTAGCAGGCCAATCTGGCTCACTCAAGGCTTGA | -0.563 |
| GGAACGAGGGGATTCGAGTTGATAGCATGGCGAT | 0.173 |
| GCTCTGAGGACAAGGTCAGAGCTTTGTCCGTAGA | 1.68 |
